Laboratory results: the supplement of paper PMC10849652
Of roughly 7,900 targets only a part is listed; those with a hit were picked by preference. About 0.6% of all pairs of compound and target were hits.

Compound: O=C(O)c1ccc2c(c1)nc(Nc1cccc(Cl)c1)c1ccncc12 [silmitasertib]
Test: log2 fold change, soluble protein after heating vs DMSO (PISA); higher = thermal stabilisation; K562 cells, 10 uM, 30 min; active = over 0.2 and 3.5 SD of the protein, either way, in both replicates (recomputed)
Outline: (§1)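 For each measurement, 10 μM compound was applied for 30 min to K562 cells at 2×10^6 cells/mL. Aliquots were heated for 3 min across 48°C-58°C, pooled, and extracted in PBS with 0.5% NP-40 at 4°C; the supernatant after 21,000xg for 90 min was soluble protein. This was quantified by TMTpro 16plex LC-MS/MS with channel sums equalised, and thermal stability was reported relative to control samples from duplicates, on a log2 fold-change scale.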

Sequence of UniProt Q8N8N7 (Q8N8N7 whole entry, looked up): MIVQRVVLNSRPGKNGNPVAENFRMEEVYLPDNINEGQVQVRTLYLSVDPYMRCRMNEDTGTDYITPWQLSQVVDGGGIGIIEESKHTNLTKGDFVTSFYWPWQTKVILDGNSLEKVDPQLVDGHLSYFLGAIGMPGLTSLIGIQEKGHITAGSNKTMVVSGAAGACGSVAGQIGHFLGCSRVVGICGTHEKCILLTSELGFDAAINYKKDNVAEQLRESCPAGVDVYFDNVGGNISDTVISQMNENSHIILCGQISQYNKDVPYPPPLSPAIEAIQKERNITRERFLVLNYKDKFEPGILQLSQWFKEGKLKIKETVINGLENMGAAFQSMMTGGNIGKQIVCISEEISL
Sequence of UniProt Q96PU8 (Q96PU8 whole entry, looked up): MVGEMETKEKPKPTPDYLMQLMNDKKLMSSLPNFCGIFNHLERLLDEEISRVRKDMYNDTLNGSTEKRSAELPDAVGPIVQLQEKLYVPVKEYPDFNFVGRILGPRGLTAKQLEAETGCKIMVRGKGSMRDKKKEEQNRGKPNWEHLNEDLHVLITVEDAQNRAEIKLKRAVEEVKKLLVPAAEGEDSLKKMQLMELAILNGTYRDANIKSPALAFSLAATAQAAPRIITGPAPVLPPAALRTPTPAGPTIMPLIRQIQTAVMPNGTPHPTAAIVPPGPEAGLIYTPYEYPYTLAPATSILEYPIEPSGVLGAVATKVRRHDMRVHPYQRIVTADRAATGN
Sequence of UniProt Q9UG56 (Q9UG56 whole entry, looked up): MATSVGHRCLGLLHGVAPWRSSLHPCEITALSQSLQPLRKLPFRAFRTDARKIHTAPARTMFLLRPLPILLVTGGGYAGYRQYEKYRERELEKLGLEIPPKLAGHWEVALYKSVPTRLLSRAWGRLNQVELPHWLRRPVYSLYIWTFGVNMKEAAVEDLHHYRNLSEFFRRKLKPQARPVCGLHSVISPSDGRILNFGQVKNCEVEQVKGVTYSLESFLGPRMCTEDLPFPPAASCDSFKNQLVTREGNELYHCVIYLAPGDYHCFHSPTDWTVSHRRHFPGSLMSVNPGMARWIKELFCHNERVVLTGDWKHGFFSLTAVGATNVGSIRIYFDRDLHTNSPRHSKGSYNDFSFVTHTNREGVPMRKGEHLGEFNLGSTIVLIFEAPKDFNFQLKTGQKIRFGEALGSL
Sequence of UniProt Q16822 (Q16822 whole entry, looked up): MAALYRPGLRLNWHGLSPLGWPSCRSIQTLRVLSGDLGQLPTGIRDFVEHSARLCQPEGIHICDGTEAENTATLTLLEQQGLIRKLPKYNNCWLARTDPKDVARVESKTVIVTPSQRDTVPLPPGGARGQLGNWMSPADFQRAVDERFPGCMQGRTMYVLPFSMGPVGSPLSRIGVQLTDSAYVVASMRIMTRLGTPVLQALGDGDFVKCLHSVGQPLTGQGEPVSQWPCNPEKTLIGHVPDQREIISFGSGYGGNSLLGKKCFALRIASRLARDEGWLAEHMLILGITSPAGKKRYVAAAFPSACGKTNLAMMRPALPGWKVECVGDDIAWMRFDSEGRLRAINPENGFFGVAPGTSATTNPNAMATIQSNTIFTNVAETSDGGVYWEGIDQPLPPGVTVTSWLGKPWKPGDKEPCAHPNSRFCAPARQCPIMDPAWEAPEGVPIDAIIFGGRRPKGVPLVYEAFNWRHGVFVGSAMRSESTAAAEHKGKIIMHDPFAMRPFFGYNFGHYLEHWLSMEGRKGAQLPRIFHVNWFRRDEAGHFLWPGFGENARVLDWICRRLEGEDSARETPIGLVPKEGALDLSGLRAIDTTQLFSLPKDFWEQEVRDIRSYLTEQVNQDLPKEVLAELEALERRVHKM
Sequence of UniProt O00625 (O00625 whole entry, looked up): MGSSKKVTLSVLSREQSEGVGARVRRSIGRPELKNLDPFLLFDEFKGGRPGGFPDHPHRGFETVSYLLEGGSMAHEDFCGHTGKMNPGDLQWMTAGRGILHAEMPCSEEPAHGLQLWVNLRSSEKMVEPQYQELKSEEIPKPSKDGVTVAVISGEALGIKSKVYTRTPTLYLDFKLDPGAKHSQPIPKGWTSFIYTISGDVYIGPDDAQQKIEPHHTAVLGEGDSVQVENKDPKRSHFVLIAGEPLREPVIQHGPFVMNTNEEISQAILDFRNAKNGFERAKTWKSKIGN
Sequence of UniProt P19174 (P19174 whole entry, looked up): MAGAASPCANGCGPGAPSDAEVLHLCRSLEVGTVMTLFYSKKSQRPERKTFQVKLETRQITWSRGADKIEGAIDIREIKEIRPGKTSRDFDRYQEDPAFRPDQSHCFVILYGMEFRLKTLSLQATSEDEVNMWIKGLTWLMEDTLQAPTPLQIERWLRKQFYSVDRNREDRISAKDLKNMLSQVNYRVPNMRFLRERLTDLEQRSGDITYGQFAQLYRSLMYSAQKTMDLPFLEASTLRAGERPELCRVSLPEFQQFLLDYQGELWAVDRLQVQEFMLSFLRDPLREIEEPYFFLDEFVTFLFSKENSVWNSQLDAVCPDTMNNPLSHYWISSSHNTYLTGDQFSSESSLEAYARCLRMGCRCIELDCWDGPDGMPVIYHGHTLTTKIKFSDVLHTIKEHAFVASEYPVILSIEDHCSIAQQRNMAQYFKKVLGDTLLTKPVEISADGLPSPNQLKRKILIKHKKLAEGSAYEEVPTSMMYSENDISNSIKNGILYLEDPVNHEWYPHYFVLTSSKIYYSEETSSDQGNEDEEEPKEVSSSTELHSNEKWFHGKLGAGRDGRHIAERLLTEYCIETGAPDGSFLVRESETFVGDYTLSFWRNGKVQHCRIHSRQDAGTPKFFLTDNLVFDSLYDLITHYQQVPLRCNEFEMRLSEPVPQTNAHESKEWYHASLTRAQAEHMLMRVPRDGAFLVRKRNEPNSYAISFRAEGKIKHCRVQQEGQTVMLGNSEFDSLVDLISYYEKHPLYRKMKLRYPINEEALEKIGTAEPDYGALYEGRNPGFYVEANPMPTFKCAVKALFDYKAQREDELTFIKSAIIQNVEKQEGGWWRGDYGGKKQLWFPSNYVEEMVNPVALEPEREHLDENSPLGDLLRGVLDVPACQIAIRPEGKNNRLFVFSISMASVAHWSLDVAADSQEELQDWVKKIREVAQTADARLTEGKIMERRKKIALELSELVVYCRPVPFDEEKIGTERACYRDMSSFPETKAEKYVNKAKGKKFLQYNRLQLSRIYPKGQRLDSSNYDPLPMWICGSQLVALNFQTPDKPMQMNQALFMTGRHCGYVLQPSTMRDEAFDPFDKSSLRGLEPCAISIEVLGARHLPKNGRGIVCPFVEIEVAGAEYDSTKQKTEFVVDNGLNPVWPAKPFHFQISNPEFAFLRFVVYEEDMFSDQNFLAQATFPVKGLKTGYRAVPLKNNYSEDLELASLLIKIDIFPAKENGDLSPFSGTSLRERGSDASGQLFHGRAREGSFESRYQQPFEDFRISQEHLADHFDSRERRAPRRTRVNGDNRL
Sequence of UniProt P48556 (P48556 whole entry, looked up): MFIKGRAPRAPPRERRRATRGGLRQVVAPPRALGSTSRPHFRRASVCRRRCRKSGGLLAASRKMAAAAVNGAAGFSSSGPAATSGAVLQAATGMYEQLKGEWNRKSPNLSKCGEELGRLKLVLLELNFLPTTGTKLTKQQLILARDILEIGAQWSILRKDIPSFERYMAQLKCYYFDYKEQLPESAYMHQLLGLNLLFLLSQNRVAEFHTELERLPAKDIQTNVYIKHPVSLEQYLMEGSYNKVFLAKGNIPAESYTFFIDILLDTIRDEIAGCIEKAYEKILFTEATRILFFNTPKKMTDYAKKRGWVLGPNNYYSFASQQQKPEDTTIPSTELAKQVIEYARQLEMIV
Sequence of UniProt Q13356 (Q13356 whole entry, looked up): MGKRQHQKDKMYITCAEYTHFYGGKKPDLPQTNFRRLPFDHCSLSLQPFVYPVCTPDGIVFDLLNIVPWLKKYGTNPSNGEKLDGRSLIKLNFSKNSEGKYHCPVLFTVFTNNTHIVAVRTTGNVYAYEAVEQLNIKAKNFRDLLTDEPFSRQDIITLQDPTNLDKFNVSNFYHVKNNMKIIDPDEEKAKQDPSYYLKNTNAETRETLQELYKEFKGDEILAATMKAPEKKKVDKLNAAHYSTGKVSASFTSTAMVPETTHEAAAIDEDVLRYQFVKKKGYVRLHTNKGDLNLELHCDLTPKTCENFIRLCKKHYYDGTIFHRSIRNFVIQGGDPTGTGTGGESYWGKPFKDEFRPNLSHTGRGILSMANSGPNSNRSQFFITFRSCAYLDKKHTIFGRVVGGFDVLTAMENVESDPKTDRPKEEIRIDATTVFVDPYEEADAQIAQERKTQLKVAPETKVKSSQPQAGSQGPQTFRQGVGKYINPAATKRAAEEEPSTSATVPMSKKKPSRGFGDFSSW
Sequence of UniProt Q02156 (Q02156 whole entry, looked up): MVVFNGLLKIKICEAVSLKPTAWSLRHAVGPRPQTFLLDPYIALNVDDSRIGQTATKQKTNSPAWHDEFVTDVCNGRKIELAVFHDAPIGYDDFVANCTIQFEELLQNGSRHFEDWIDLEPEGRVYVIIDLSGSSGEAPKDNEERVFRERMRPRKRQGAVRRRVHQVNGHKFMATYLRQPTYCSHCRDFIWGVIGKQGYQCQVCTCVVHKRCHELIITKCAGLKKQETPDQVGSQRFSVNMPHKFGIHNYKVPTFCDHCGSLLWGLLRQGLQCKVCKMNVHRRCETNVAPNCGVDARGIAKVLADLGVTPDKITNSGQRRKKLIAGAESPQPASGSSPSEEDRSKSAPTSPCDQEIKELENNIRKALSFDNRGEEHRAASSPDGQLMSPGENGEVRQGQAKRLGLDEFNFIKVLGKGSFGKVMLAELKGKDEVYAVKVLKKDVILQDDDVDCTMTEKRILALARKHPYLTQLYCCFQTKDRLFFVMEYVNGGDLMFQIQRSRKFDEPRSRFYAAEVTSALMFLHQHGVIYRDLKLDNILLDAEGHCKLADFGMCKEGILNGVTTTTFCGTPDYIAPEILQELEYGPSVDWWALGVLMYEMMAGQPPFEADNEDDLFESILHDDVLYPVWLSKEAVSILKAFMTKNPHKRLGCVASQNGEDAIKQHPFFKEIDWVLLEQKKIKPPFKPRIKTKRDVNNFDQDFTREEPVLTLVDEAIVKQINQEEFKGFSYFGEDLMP

log2 fold change, inactive:
PLCG1 isoform 2 (UniProt P19174) 0.01, PISD (UniProt Q9UG56) -0.019, PPIL2 (UniProt Q13356) 0.083, PCK2 (UniProt Q16822) -0.025, PSMC6 (UniProt P62333) -0.035, PSMD8 (UniProt P48556) 0.007, PPP2R5E (UniProt Q16537) -0.014, PRKCE (UniProt Q02156) -0.016, PIR (UniProt O00625) -0.038, PELO (UniProt Q9BRX2) 0.054, PTGFRN (UniProt Q9P2B2) -0.006, PTGR2 (UniProt Q8N8N7) -0.011, QKI (UniProt Q96PU8) -0.012, PARP16 isoform 3 (UniProt Q8N5Y8) -0.197

Compound: O=C1NC(=O)C(c2cnc3ccccn23)=C1c1cn2c3c(cc(F)cc13)CN(C(=O)N1CCCCC1)CC2
Test: as above
Outline: as §1

log2 fold change, active:
PTGR2 (UniProt Q8N8N7) 0.611

log2 fold change, inactive:
PYGB (UniProt P11216) -0.105, PRKCB isoform 2 (UniProt P05771) -0.051, PCYT1B (UniProt Q9Y5K3) -0.231, PRPSAP2 (UniProt O60256) -0.052, POGLUT1 (UniProt Q8NBL1) 0.019, PSMC2 (UniProt P35998) 0.087, PDE4DIP isoform 4 (UniProt Q5VU43) -0.03, PCGF2 (UniProt P35227) -0.069, POLR3K (UniProt Q9Y2Y1) -0.028, PTTG1IP (UniProt P53801) 0.017, PPP6R1 (UniProt Q9UPN7) -0.055, PIGG (UniProt Q5H8A4) -0.019, POLR2K (UniProt P53803) 0.002, PRKAR2B (UniProt P31323) -0.003, PSME4 (UniProt Q14997) 0.02, PPP1R35 (UniProt Q8TAP8) 0.002, PMPCA (UniProt Q10713) 0.01, PPP1CA (UniProt P62136) 0.007, PLSCR1 (UniProt O15162) -0.081, PDS5A (UniProt Q29RF7) -0.103, PGGT1B (UniProt P53609) 0.02, PKN2 (UniProt Q16513) -0.008, PMM2 (UniProt O15305) -0.05, PLCG1 isoform 2 (UniProt P19174) 0, PISD (UniProt Q9UG56) -0.097, PPIL2 (UniProt Q13356) -0.07, PCK2 (UniProt Q16822) -0.148, PSMC6 (UniProt P62333) 0.072, PSMD8 (UniProt P48556) 0.019, PPP2R5E (UniProt Q16537) -0.016, PRKCE (UniProt Q02156) -0.018, PIR (UniProt O00625) -0.012, PELO (UniProt Q9BRX2) 0.063, PTGFRN (UniProt Q9P2B2) -0.007, QKI (UniProt Q96PU8) -0.071, PARP16 isoform 3 (UniProt Q8N5Y8) -0.022

Compound: c1cc(OCCN2CCCCC2)cc(-c2n[nH]c3ccc(-c4nnc[nH]4)cc23)c1
Test: as above
Outline: as §1

log2 fold change, active:
POLR2K (UniProt P53803) -0.474, PIR (UniProt O00625) 0.253

log2 fold change, inactive:
PYGB (UniProt P11216) -0.105, PRKCB isoform 2 (UniProt P05771) 0.02, PCYT1B (UniProt Q9Y5K3) -0.025, PRPSAP2 (UniProt O60256) -0.03, POGLUT1 (UniProt Q8NBL1) -0.05, PSMC2 (UniProt P35998) -0.086, PDE4DIP isoform 4 (UniProt Q5VU43) -0.039, PCGF2 (UniProt P35227) -0.022, POLR3K (UniProt Q9Y2Y1) 0.025, PTTG1IP (UniProt P53801) 0.07, PPP6R1 (UniProt Q9UPN7) -0.05, PIGG (UniProt Q5H8A4) 0.029, PRKAR2B (UniProt P31323) -0.013, PSME4 (UniProt Q14997) -0.092, PPP1R35 (UniProt Q8TAP8) -0.001, PMPCA (UniProt Q10713) 0.015, PPP1CA (UniProt P62136) -0.045, PLSCR1 (UniProt O15162) -0.096, PDS5A (UniProt Q29RF7) -0.075, PGGT1B (UniProt P53609) -0.042, PKN2 (UniProt Q16513) -0.086, PMM2 (UniProt O15305) -0.02, PLCG1 isoform 2 (UniProt P19174) -0.066, PISD (UniProt Q9UG56) -0.006, PPIL2 (UniProt Q13356) -0.014, PCK2 (UniProt Q16822) -0.032, PSMC6 (UniProt P62333) -0.075, PSMD8 (UniProt P48556) -0.101, PPP2R5E (UniProt Q16537) 0.163, PRKCE (UniProt Q02156) -0.055, PELO (UniProt Q9BRX2) -0.057, PTGFRN (UniProt Q9P2B2) -0.104, PTGR2 (UniProt Q8N8N7) 0.231, QKI (UniProt Q96PU8) 0.064, PARP16 isoform 3 (UniProt Q8N5Y8) -0.065
